# Measurements taken from PubChem BioAssay (NCATS).
# Results filed as inconclusive are left out. Where a call stands in place of a potency, no number is given. Calls of active or inactive are those of the source. Unless noted, the call rests on the fitted dose curve; in most records, active means well fitted curve in the direction sought with a large enough effect; inconclusive means small, poorly fitted or top-dose-only effect, or another doubt; inactive means no such curve, though single readings can be large; an effect the other way counts as inactive or inconclusive.
# Columns and labels:
# [1] = P-glycoprotein substrates identified in KB-8-5-11 adenocarcinoma cell line, qHTS therapeutic library screen (AID 1346987); further: nearly all actives have a fitted effect of over 65% in size; further: potency means the concentration at half of the fitted maximal effect
# Procedure, shortened: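 In this qHTS, P-gp-rich KB-8-5-11 cells received library compounds across a concentration range. Viability was quantified by luminescence after 72 h at 37 degree C.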
# [2] = tested on: Zika virus NS2B-NS3 protease (unlinked complex); assay: Primary screen GU Rhodamine qHTS for Zika virus inhibitors: Unlinked NS2B-NS3 protease assay (AID 1347159); further: nearly all actives have a fitted effect of over 60% in size
# Procedure, shortened: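 Percent inhibition came from the 15-min rise in Rhodamine110 fluorescence (1.5 microM substrate, ~15% conversion), normalized to no-inhibitor and no-enzyme wells and Hill-fitted. Unlinked protease, 25 nM, pH 8.0 Tris buffer; compounds up to 114 microM, 15-min preincubation.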
# [3] = molecular target: Cytochrome P450 2D6 (Homo sapiens) (UniProt P10635); assay: Cytochrome P450 family 2 subfamily D member 6 (CYP2D6) small molecule antagonists: luciferase biochemical (cell-free) qHTS assay (AID 1645840; active means well fitted curve in the direction sought with a large enough effect in the repeat runs; an effect the other way counts as inactive or inconclusive; further: nearly all actives have a fitted effect of over 55% in size; further: potency means the concentration at half of the fitted maximal effect)
# Procedure, shortened: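 P450-Glo CYP2D6 system: proluciferin substrate converted by enzyme to luciferin, read by luminescence proportional to activity. Enzyme-substrate mix with compound 10 min at room temperature, then NADPH regeneration 1 h before detection reagent.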
# [4] = molecular target: Cytochrome P450 2C9 (Homo sapiens) (UniProt P11712); assay: Cytochrome P450 family 2 subfamily C member 9 (CYP2C9) small molecule antagonists: luciferase biochemical (cell-free) qHTS assay (AID 1645842; active means well fitted curve in the direction sought with a large enough effect in the repeat runs; an effect the other way counts as inactive or inconclusive; further: nearly all actives have a fitted effect of over 55% in size; further: potency means the concentration at half of the fitted maximal effect)
# Procedure, shortened: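 P450-Glo CYP2C9 system: proluciferin substrate with enzyme in mix containing 0.4% BSA, 10 min at room temperature, then NADPH regeneration solution added and incubated 1 h at 37C. Detection reagent stopped reaction; luminescence read after 20 min as RLU.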
# [5] = tested on: HaCat; assay: Cytotoxic Profiling of Annotated Libraries Using Quantitative High-Throughput Screening (AID 1296008); settings: Five cell lines viability, CellTiter-Glo ATP luminescence, 48-72 h; max response: stronger effect = lower value; further: nearly all actives have a fitted effect of over 60% in size; further: potency means the concentration at half of the fitted maximal effect
# Procedure, shortened: (§1)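 Cells exposed to compounds for 48 or 72 hr at 37 degrees Celsius. Viability read as ATP-coupled luminescence with CellTiter-Glo after 10 min at room temperature.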
# [6] = tested on: HACAT; assay: qHTS assay to identify novel small-molecules to repurpose for Merkel cell carcinoma treatment (AID 1296009); settings: MCC and control cell lines, CellTiter-Glo viability, 72 h; at 44.8 µM (top of the series) unless noted; further: nearly all actives have a fitted effect of over 60% in size
# Procedure, shortened: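 CellTiter-Glo luminescence after 72 hr compound exposure at 37 degree celsius gave cell viability. Libraries NPC and MIPE were run as 8- and 11-point dose responses; RLUs normalized to DMSO (negative) and no-cell (cytotoxicity) controls.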
# [7] = tested on: PA-1; assay: Primary qHTS to identify gynecologic anti-cancer compounds using libraries of approved drugs and bioactive compounds (AID 1345084); settings: Gynecologic cancer cell panel viability, ATPlite luminescence, 48 h; series mostly up to 57.5 µM; further: nearly all actives have a fitted effect of over 55% in size; further: potency means the concentration at half of the fitted maximal effect
# Procedure, shortened: (§2)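 Cell viability after 48 h drug treatment, ATPlite luminescence readout; five doses.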
# [8] = tested on: SKOV3; assay: as above; settings: Gynecologic cancer cell panel viability, ATPlite luminescence, 48 h; series mostly up to 57.5 µM
# Procedure, shortened: as §2
# [9] = tested on: CAOV3; assay: as above; settings: Gynecologic cancer cell panel viability, ATPlite luminescence, 48 h; series mostly up to 57.5 µM
# Procedure, shortened: as §2
# [10] = tested on: CRL-7250; assay: Cytotoxic Profiling of Annotated Libraries Using Quantitative High-Throughput Screening (AID 1296008); settings: Five cell lines viability, CellTiter-Glo ATP luminescence, 48-72 h; max response: stronger effect = lower value; further: nearly all actives have a fitted effect of over 60% in size; further: potency means the concentration at half of the fitted maximal effect
# Procedure, shortened: as §1
# [11] = qHTS to identify inhibitors of the type 1 interferon - major histocompatibility complex class I in skeletal muscle: primary screen against the NCATS Mechanism Interrogation Plate v5.0 (MIPE) Libary (AID 1347411); further: nearly all actives have a fitted effect of over 65% in size
# Procedure, shortened: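 HLA-B HiBit myoblasts, dexamethasone-free medium + 4 ng/ml IFN-b, 24 h compound, 11-pt 1:3 from 46 uM final. Readout: Nano-Glo HiBiT lytic luminescence after 10 min lysis, RT.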
# [12] = molecular target: Catechol O-methyltransferase (Homo sapiens) (UniProt P21964); assay: Confirmatory Screen for Target Class Profiling of Small Molecule Inhibitors of Methyltransferases (AID 1745852; calls by dose curve; further: potency means the concentration at half of the fitted maximal effect); settings: MTase-Glo luminescence, SAH detection, recombinant enzyme; measured here: COMT max response; stronger effect = lower value
# [13] = molecular target: Guanidinoacetate N-methyltransferase (Homo sapiens) (UniProt Q14353); assay: as above; settings: activity change, negative = inhibition: at 57.3 µM (top of the series) unless noted
# [14] = molecular target: Nicotinamide N-methyltransferase (Homo sapiens) (UniProt P40261); assay: as above; settings: MTase-Glo luminescence, SAH detection, recombinant enzyme; measured here: NNMT max response; stronger effect = lower value
# [15] = molecular target: Phenylethanolamine N-methyltransferase (Homo sapiens) (UniProt P11086); assay: as above; settings: MTase-Glo luminescence, SAH detection, recombinant enzyme; measured here: PNMT max response; stronger effect = lower value
# [16] = tested on: NIH3T3; assay: Cytotoxic Profiling of Annotated Libraries Using Quantitative High-Throughput Screening (AID 1296008); settings: Five cell lines viability, CellTiter-Glo ATP luminescence, 48-72 h; max response: stronger effect = lower value; further: nearly all actives have a fitted effect of over 60% in size; further: potency means the concentration at half of the fitted maximal effect
# Procedure, shortened: as §1
# Cytochrome P450 2C9 (Homo sapiens), sequence (P11712 whole entry, looked up): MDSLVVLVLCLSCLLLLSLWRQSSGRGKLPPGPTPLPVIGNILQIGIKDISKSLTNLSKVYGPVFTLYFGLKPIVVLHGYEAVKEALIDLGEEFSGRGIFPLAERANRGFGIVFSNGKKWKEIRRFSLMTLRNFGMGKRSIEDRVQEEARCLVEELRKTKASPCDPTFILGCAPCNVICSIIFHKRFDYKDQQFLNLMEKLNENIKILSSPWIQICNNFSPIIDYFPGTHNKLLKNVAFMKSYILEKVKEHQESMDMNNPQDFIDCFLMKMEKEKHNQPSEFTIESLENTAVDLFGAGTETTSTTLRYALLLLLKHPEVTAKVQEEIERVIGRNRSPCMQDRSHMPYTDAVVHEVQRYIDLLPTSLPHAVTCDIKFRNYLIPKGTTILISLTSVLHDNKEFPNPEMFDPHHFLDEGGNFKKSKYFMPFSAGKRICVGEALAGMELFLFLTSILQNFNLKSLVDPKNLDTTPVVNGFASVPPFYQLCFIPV
# Cytochrome P450 2D6 (Homo sapiens), sequence (P10635 whole entry, looked up): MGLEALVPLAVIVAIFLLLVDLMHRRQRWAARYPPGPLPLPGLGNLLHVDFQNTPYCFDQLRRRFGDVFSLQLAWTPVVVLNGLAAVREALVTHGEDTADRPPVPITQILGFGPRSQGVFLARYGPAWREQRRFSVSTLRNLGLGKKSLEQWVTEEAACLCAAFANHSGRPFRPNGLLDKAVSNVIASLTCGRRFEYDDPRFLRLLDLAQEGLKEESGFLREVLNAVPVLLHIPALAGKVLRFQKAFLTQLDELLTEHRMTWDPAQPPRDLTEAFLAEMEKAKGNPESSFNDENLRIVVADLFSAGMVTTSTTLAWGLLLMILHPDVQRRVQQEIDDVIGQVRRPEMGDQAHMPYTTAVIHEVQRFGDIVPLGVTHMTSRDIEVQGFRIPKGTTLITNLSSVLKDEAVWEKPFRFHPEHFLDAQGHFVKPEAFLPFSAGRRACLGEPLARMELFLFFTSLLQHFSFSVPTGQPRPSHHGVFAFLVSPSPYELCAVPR
# Nicotinamide N-methyltransferase (Homo sapiens), sequence (P40261 whole entry, looked up): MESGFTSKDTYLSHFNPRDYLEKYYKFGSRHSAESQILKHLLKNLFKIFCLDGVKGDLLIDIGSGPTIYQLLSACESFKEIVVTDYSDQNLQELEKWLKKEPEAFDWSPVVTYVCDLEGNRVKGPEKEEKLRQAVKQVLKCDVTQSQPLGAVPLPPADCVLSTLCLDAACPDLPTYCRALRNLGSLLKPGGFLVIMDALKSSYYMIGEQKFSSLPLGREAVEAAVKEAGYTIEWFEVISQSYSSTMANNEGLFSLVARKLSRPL
# Catechol O-methyltransferase (Homo sapiens), sequence (P21964 whole entry, looked up): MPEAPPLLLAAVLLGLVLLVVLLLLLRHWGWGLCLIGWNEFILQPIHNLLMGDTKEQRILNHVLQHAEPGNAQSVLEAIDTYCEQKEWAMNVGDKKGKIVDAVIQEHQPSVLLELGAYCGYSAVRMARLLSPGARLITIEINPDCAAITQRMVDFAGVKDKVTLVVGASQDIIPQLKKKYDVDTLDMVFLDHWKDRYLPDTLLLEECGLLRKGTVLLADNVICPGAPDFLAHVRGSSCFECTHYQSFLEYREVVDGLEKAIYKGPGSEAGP
# Phenylethanolamine N-methyltransferase (Homo sapiens), sequence (P11086 whole entry, looked up): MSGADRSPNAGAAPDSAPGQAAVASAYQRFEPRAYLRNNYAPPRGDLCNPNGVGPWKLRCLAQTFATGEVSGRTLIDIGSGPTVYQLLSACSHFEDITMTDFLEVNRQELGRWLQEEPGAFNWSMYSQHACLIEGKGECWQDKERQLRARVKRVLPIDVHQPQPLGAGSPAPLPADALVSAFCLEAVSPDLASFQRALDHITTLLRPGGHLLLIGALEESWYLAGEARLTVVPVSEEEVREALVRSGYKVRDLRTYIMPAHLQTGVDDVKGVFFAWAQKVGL
smiles,measurement,setting,value
CCC[C@@H](NC(=O)N1C(=O)C(CC)(CC)[C@@H]1Oc1ccc(C(=O)N2CCN(C)CC2)cc1)c1ccc2c(c1)OCO2,Potency,[1],20.6 µM (active)
same,Potency,[2],inactive
same,Potency,[3],16.9 µM (active)
same,Potency,[4],3.38 µM (active)
same,outcome,[5],inactive
same,outcome,[6],inactive
same,Potency,[7],inactive
same,Potency,[8],inactive
CNc1ccc([N+](=O)[O-])cc1-n1cnc(-c2ccc(C(F)(F)F)cc2)c1,Potency,[2],inactive
same,Potency,[3],0.756 µM (active)
same,max response,[5],-13.4% (inactive)
same,Potency,[9],inactive
same,Potency,[7],inactive
same,Potency,[8],inactive
Cc1[nH]c(/C=C2\C(=O)Nc3ccc(F)cc32)c(C)c1C(=O)NC[C@H](O)CN1CCOCC1,Potency,[3],inactive
same,Potency,[4],inactive
same,Potency,[10],6.51 µM (active)
Cn1cc(-c2cnc3ccc4ccc(CS(=O)(=O)NCc5ccccn5)cc4c(=O)c3c2)cn1,Potency,[2],inactive
same,Potency,[11],inactive
same,Potency,[3],12 µM (active)
same,activity,[12],-3.92%
same,Potency,[13],inactive
same,activity,[14],-3.63%
same,activity,[15],-3.14%
same,max response,[10],-6.66% (inactive)
same,max response,[5],-3.23% (inactive)
same,Potency,[9],inactive
same,Potency,[7],inactive
CC[C@H](CO)Nc1nc(Nc2cccc(-c3ccccn3)c2)c2ncn(C(C)C)c2n1,Potency,[1],20.6 µM (active)
same,Potency,[4],0.379 µM (active)
same,max response,[10],-6.96% (inactive)
same,Potency,[5],18.4 µM (active)
same,Potency,[9],inactive
same,Potency,[8],inactive
Cn1c(NC[C@@H](N)Cc2ccccc2)nc(-c2ccncc2)c(-c2ccc3ccccc3c2)c1=O,Potency,[3],19 µM (active)
same,max response,[10],-1.38% (inactive)
same,Potency,[9],inactive
same,Potency,[7],inactive
same,Potency,[8],inactive
COc1cc([C@@H](CC(=O)O)c2ccc(C)c(CN3C[C@@H](C)Oc4ccccc4S3(=O)=O)c2)cc2nnn(C)c12,Potency,[11],inactive
same,max response,[5],-8.19% (inactive)
same,max response,[16],3.5% (inactive)
Cc1ccc(C(=O)N2CCN(c3ccc([N+](=O)[O-])cc3)CC2)cc1Cl,Potency,[2],inactive
same,Potency,[3],inactive
same,Potency,[4],16.9 µM (active)
same,max response,[5],-12.6% (inactive)
same,Potency,[9],inactive
same,Potency,[7],inactive
same,Potency,[8],inactive
C[C@@H]1COCCN1c1cc(C2(S(C)(=N)=O)CC2)nc(-c2ccnc3[nH]ccc23)n1 (some centres not stated),Potency,[5],16.6 µM (active)
same,Potency,[16],4.17 µM (active)
C=C(C)C(=O)OC1[C@@H]2C(=C)C(=O)O[C@@H]2C[C@@H](C)[C@@H]2C=CC(=O)[C@@]12C (some centres not stated),Potency,[2],inactive
same,outcome,[5],inactive
same,outcome,[6],inactive
same,Potency,[8],inactive
N#CCC(C1CCCC1)n1cc(-c2ncnc3[nH]ccc23)cn1 (configuration not stated),Potency,[2],inactive
same,Potency,[3],inactive
same,outcome,[5],inactive
same,outcome,[6],inactive
same,Potency,[7],inactive
same,Potency,[8],inactive
CC(C)(C)c1ccc(-c2nc3ccccc3[nH]2)cc1,activity,[12],-68.9%
same,Potency,[13],10.5 µM (active)
same,activity,[14],-65.6%
same,activity,[15],-70.3%
same,max response,[5],-8.47% (inactive)
same,Potency,[9],0.891 µM (active)
same,Potency,[7],1 µM (active)
same,Potency,[8],1 µM (active)
CNC(=O)c1cccc2cc(Oc3ccnc4cc(OCC5(N)CC5)c(OC)cc34)ccc12,Potency,[2],inactive
same,Potency,[3],inactive
same,outcome,[5],inactive
same,outcome,[6],inactive
same,Potency,[9],inactive
OCC(CO)(CO)NCC(O)Cn1c2ccc(Cl)cc2c2cc(Cl)ccc21 (configuration not stated),Potency,[1],inactive
same,Potency,[2],inactive
same,max response,[5],1.65% (inactive)
same,Potency,[9],inactive
same,Potency,[7],inactive
CC(=O)c1c(OCCN2CCCCC2)c(OCCC(C)c2ccc(F)cc2)c2oc(C)nc2c1C (configuration not stated),Potency,[1],20.6 µM (active)
same,Potency,[3],0.477 µM (active)
same,Potency,[4],19 µM (active)
same,outcome,[5],inactive
same,outcome,[6],inactive
C/C=C(/COC(=O)/C(C)=C/C)C(=O)OC/C=C/c1ccc(OC)cc1,outcome,[5],inactive
same,outcome,[6],inactive
same,Potency,[8],inactive
CCC(C)n1cc(C)c2c(C(=O)NCc3c(C)cc(C)[nH]c3=O)cc(-c3ccc(N4CCNCC4)nc3)cc21 (configuration not stated),outcome,[5],inactive
same,outcome,[6],inactive
same,Potency,[7],inactive
same,Potency,[8],inactive
CC/C(=C(\c1ccc(O)cc1)c1ccc(OCCNC)cc1)c1ccccc1,Potency,[2],inactive
same,outcome,[5],inactive
same,outcome,[6],inactive
same,Potency,[9],inactive
same,Potency,[7],inactive
same,Potency,[8],inactive
CC1CCC2C(C)(C)C(O)CCC2(C)C12Cc1c(O)cc3c(c1O2)CN(C(CCCN=C(N)N)C(=O)O)C3=O (configuration not stated),Potency,[2],inactive
same,outcome,[10],inactive
same,outcome,[5],inactive
same,outcome,[6],inactive [at 17.4 µM]
same,Potency,[8],inactive
Cc1ccccc1C(=O)Nc1ccc(C(=O)N2CCC[C@@H](O)c3cc(Cl)ccc32)c(C)c1,Potency,[2],inactive
same,max response,[5],-22.4% (inactive)
same,Potency,[9],inactive
same,Potency,[7],inactive
CCOC(=O)c1cccc(CNc2ccc(N(C)C(=O)Nc3ccccc3)cc2)c1,Potency,[3],5.35 µM (active)
same,Potency,[4],0.601 µM (active)
same,max response,[5],-23.2% (inactive)
same,Potency,[8],14.1 µM (active)
CC1CCCC(SCC(O)C(=O)O)CC(=O)c2c(O)cc(O)cc2CC(=O)O1 (configuration not stated),max response,[5],-1.3% (inactive)
same,Potency,[9],inactive
CCCCn1c(-c2ccccc2)nc(-c2ccccc2)c1CN(Cc1ccc2c(c1)OCO2)Cc1ccc2c(c1)OCO2,Potency,[2],inactive
same,Potency,[3],0.849 µM (active)
same,max response,[5],-27.1% (inactive)
same,Potency,[7],inactive
same,Potency,[8],inactive
